# Reference: PubChem BioAssay (NCATS)
# Values joined by “and” are separate entries in the source; they are usually repeats but may differ in a detail not shown here. Equal values may be shown once. Results filed as inconclusive are left out. A call without a number means that no potency is given here. A structure can be active in one record and inactive in another. Active and inactive are the calls of the source. Unless noted, calls come from the whole dose curve; as a rule, active = well fitted curve in the direction sought with a large enough effect; inconclusive = small, poorly fitted or top-dose-only effect, or another doubt; inactive = no such curve, though single readings can be large; an effect the other way counts as inactive or inconclusive.
# Columns and labels:
# [1] = qHTS for Inhibitors of Plasmodium falciparum (DD2) proliferation (AID 504314)
# Procedure, shortened: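 Erythrocytes infected with P. falciparum Dd2 (0.3% parasitemia, 2.5% hematocrit) exposed to compound 72 h at 37C, 5% CO2. Parasite DNA quantified by SYBR Green fluorescence after saponin/Triton lysis overnight; normalized to 0.29 uM artemisinin and DMSO.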
# [2] = qHTS for Inhibitors of Plasmodium falciparum (GB4) proliferation (AID 504315); note: nearly all actives have a fitted effect of over 50% in size
# Procedure, shortened: (§1)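 Erythrocytes infected with P. falciparum line (0.3% parasitemia, 2.5% hematocrit final) incubated with compounds 72 h at 37 °C, 5% CO2; SYBR Green lysis buffer added, fluorescence read next day. Normalized to 0.29 uM artemisinin and DMSO.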
# [3] = qHTS for Inhibitors of Plasmodium falciparum (7G8) proliferation (AID 504316); note: nearly all actives have a fitted effect of over 65% in size
# Procedure, shortened: as §1
# [4] = qHTS for Inhibitors of Plasmodium falciparum (HB3) proliferation (AID 504318); note: nearly all actives have a fitted effect of over 60% in size
# Procedure, shortened: as §1
# [5] = qHTS for Inhibitors of Plasmodium falciparum (CP250) proliferation (AID 504320)
# Procedure, shortened: as §1
# [6] = molecular target: Atrial natriuretic peptide receptor 1 (Homo sapiens) (UniProt P16066); assay: Natriuretic polypeptide receptor (hNpr1) antagonism - Pilot CMLD screen (AID 1347052; calls by dose curve;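 note: cGMP level read as GloSensor luciferase luminescence after agonist stimulation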)
# Chain of Atrial natriuretic peptide receptor 1 (Homo sapiens) (P16066 whole entry, looked up): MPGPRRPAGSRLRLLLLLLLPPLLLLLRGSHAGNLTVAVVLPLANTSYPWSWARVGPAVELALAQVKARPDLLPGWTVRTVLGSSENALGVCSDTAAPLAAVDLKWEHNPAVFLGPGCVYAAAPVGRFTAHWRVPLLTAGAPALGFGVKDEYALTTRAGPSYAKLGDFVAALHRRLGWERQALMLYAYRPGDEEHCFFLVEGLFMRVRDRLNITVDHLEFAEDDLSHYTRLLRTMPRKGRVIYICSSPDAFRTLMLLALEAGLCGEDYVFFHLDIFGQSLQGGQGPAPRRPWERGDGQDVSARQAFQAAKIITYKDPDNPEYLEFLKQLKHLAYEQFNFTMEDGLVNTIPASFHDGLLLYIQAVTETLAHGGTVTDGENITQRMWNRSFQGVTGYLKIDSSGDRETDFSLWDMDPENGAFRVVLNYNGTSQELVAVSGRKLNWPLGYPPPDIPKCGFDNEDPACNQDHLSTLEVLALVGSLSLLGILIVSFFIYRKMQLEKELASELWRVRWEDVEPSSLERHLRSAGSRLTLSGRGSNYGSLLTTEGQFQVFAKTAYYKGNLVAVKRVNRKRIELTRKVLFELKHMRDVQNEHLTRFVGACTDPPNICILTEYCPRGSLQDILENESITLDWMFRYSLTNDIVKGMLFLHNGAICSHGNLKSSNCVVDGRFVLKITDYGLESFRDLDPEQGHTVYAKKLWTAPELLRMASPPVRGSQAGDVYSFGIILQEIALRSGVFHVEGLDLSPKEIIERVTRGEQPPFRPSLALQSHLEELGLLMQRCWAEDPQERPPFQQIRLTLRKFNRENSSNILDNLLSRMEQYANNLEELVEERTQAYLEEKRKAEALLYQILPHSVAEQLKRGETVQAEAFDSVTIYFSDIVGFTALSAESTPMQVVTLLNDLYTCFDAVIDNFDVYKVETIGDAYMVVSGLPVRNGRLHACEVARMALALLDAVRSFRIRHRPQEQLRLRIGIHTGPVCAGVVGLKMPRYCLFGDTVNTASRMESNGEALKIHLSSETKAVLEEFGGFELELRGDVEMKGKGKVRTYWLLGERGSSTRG
# Potency is the fitted concentration of half-maximal effect.
Compound,Potency [1],Potency [2],Potency [3],Potency [4],Potency [5],Potency [6]
COC(=O)CC=C[C@@H](C)[C@@H](C=NOC[C@@H](O)[C@H]1O[C@@H]2OC(C)(C)O[C@H]2[C@@H]1O)OC,inactive,inactive,inactive,inactive,inactive,inactive
O=C1CCCC=C1C(CCc1ccccc1)OC(=O)c1ccc(Br)cc1 (stereo not drawn),inactive,inactive,inactive,inactive,inactive,inactive
COC(=O)CCCC1=CC2=C(c3ccccc3)C(=O)C(C)(OC(=O)C3CCCC3)C(=O)C2=CN1CCN1CCOCC1 (stereo not drawn),inactive,inactive,inactive,inactive,inactive,inactive
O=C1c2ccccc2C(=O)N1CCCC[C@]12Cc3c(ccc4ccccc34)[C@H](O1)c1c(cc(-c3ccccc3)oc1=O)O2,753 nM (active),536 nM (active),379 nM (active),536 nM (active),1510 nM (active),inactive
Cc1ccc(O[C@@H]2[C@H](O)CO[C@H]2C=CC#Cc2ccc(C(C)(C)C)cc2)cc1,inactive,inactive,inactive,inactive,inactive,inactive
C=C(C(=O)OCC)C(=O)c1ccccc1,inactive,inactive,inactive,inactive,inactive,inactive
CCCCS(=O)(=O)N1C2=NC3=C(C(=O)N(CCOC)C3=O)C3N(C)c4ccccc4[C@]23C[C@H]1CO (stereo partly drawn),inactive,inactive,inactive,inactive,inactive,inactive
CCOC(=O)CN1C(=O)NC(c2ccc(Br)cc2)C(C(=O)OC)=C1C (stereo not drawn),inactive,inactive,inactive,inactive,inactive,inactive
O=C1C[C@@H](c2ccccc2)[C@H](c2ccc(Br)cc2)O1,inactive,inactive,inactive,inactive,inactive,inactive
CCCCCCC#C[C@@H]1C=C[C@H](OC(=O)OCC)[C@@H](COC(=O)OCC)O1,inactive,inactive,inactive,inactive,inactive,inactive
CCOC(=O)CCN1C(=O)[C@@H]2[C@H]3[C@H](O)[C@H](O)CC(=NOCC(C)C)[C@@H]3CC[C@H]2C1=O,inactive,inactive,inactive,inactive,inactive,inactive
COC(=O)N(C=Cc1ccc(OC)cc1)CCc1ccc(OC)c(OC)c1,inactive,inactive,inactive,inactive,inactive,inactive
CC(=O)C1=C(C)N(Cc2ccccc2)C(=O)NC1c1cccc(F)c1 (stereo not drawn),inactive,inactive,inactive,inactive,inactive,inactive
COC(=O)C1=C(C)[C@H](O)[C@@H](C)[C@](C)(c2cc(OC)c(C)c(OC)c2COc2ccccc2)O1,inactive,2.13 µM (active) and inactive,inactive,1.9 µM (active) and inactive,inactive,inactive
COC(=O)N[C@@H](c1cccs1)C(C(C)=O)C(=O)OC (stereo partly drawn),inactive,inactive,inactive,inactive,inactive,inactive
CC1(OC(=O)C2CCCC2)C(=O)C=C2C=C(c3ccc(C#N)cc3)OC=C2C1=O (stereo not drawn),inactive,inactive,inactive,inactive,inactive,inactive
CC12C=C(C=CC=Cc3ccco3)C(C)(C1)C(C=Cc1ccco1)CC2=O (stereo not drawn),inactive,inactive,inactive,inactive,inactive,inactive
COC(=O)C[C@H]1c2ccccc2[C@@H]2C(=C[C@@H](C)[C@H]3C(=O)N(c4ccccc4)C(=O)[C@H]32)N1C(=O)OC,inactive,inactive,inactive,inactive,inactive,inactive
CC(=O)OC[C@H]1O[C@H](CC=NOC[C@@H](O)[C@H]2O[C@@H]3OC(C)(C)O[C@H]3[C@@H]2O)C=C[C@H]1OC(C)=O,inactive,inactive,inactive,inactive,inactive,inactive
C=C(C)CCN1C(=O)NC(c2ccccc2)C(C(C)=O)=C1C (stereo not drawn),inactive,inactive,inactive,inactive,inactive,inactive
CCCC[C@]12Cc3c(ccc4ccccc34)[C@H](O1)c1c(cc(C)oc1=O)O2,inactive,inactive,inactive,inactive,inactive,inactive
Cc1ccccc1Nc1oc(-c2ccccc2)nc1CCc1ccccc1,inactive,inactive and 1.51 µM (active),inactive and 1.69 µM (active),inactive and 1.69 µM (active),inactive and 1.51 µM (active),inactive
COCCN1C(=O)NC(c2cccc(C(F)(F)F)c2)C(C(=O)OC)=C1C (stereo not drawn),inactive,inactive,inactive,inactive,inactive,inactive
COC(=O)NC(C(=O)OC)(C(=O)OC)c1ccccc1,inactive,inactive,inactive,inactive,inactive,inactive
COc1ccc(-c2nc3c(c4c2C[C@H](c2ccccc2)OC4)CN(S(=O)(=O)c2ccc(Cl)c4nonc24)CC3)c(C)c1,inactive,inactive,inactive,inactive,inactive,inactive
CCOC(=O)CN1C(=O)N(CC)C(C)=C(C(=O)OC)C1c1ccccc1 (stereo not drawn),inactive,inactive,inactive,inactive,inactive,inactive
COC(=O)NC(CCc1ccccc1)C(C(=O)OC)C(=O)OC (stereo not drawn),inactive,inactive,inactive,inactive,inactive,inactive

Compound,Potency [1],Potency [2],Potency [3],Potency [4],Potency [5],Potency [6]
CCOC(=O)C1=CN(CCc2cn(Cc3ccccc3)nn2)C(=O)NC1c1ccccc1 (stereo not drawn),inactive,inactive,inactive,inactive,inactive,inactive
COc1cccc([C@H]2Oc3ccc(OC)cc3C(=NOCC[C@@H]3C=C[C@H](OC(C)=O)[C@@H](COC(C)=O)O3)[C@H]2O)c1,inactive,inactive,inactive,inactive,inactive,inactive
COCCN1C(=O)NC(c2cccc(F)c2)C(C(C)=O)=C1C (stereo not drawn),inactive,inactive,inactive,inactive,inactive,inactive
C=CCOC(=O)NC(c1ccc(F)c(F)c1)C(C(=O)COC)C(=O)OC (stereo not drawn),inactive,inactive,inactive,inactive,inactive,inactive
COC(=O)[C@@]1(C=C2c3ccc(OC)cc3[C@@H](OC)[C@@H]2C)[C@@H]2C=CC[C@@H]21,inactive,inactive,inactive,inactive,inactive,inactive
CC(=O)OC[C@H]1O[C@H](C#Cc2ccccc2)C=C[C@H]1O,inactive,inactive,inactive,inactive,inactive,inactive
C#CCCCON=C1C[C@@H](O)[C@H](O)[C@H]2[C@@H]3C(=O)N(c4cccc(Oc5ccccc5)c4)C(=O)[C@@H]3CC[C@@H]12,inactive,inactive,inactive,inactive,inactive,inactive
O=C(NN=C1C[C@@H](O)[C@H](O)[C@H]2[C@@H]3C(=O)N(C4CCCCC4)C(=O)[C@@H]3CC[C@H]12)OCc1ccccc1,inactive,inactive,inactive,inactive,inactive,inactive
C=CCOC(=O)N[C@H](C(C(=O)OC)=C(C)NCc1ccccc1)c1cccc(C(F)(F)F)c1,inactive,inactive,inactive,inactive,inactive,inactive and 1.33 µM (active)
COc1ccc([C@]23Cc4cc(OC)c(OC)cc4[C@H](O2)C2=C(CC4(CCCCC4)OC2=O)O3)cc1,inactive,inactive,inactive,inactive,inactive,inactive
O=C(Oc1ccccc1)[C@H]1O[C@H]1c1ccccc1,inactive,inactive,inactive,inactive,inactive,inactive
CCOC(=O)C1(C(=O)OCC)Cc2ccc(C(C)=O)cc2C1,inactive,inactive,inactive,inactive,inactive,inactive
Cc1cc2c(nc1C)CCCN2CC(O)CN1CCCc2nc(-c3ccc(Br)cc3)ccc21 (stereo not drawn),inactive,inactive,inactive,inactive,inactive,inactive
C[C@@H]1CC[C@H]2C(=O)N(Cc3cccc([N+](=O)[O-])c3)C[C@@H](O)CN2[C@@H]1c1cccc(Br)c1,inactive,inactive,inactive,inactive,inactive,inactive
CC(=O)C1=CN(CCC=Cc2ccccc2)C(=O)NC1c1ccccc1 (stereo not drawn),inactive,inactive,inactive,inactive,inactive,inactive
CCN1C(=O)NC(c2ccc(Br)cc2)C(C(C)=O)=C1C (stereo not drawn),inactive,inactive,inactive,inactive,inactive,inactive
CCCC=CC1C(=O)[C@@H]2O[C@H]2C2(OCC(CC)(CC)CO2)C1CO (stereo partly drawn),inactive,inactive,inactive,inactive,inactive,inactive
O=C1[C@@H]2[C@H]3[C@H](O)[C@H](O)CC(=NOC[C@@H](O)COCc4ccco4)[C@@H]3CC[C@H]2C(=O)N1C1CCCCC1,inactive,inactive,inactive,inactive,inactive,inactive
COC(=O)CC=C[C@@H](C)[C@@H](C=NOCC[C@@H]1C=C[C@H](OC(C)=O)[C@@H](COC(C)=O)O1)NS(=O)(=O)c1ccc(C)cc1,inactive,inactive,inactive,inactive,inactive,inactive
CCOC(=O)CN1C(=O)NC(c2cccc(F)c2)C(C(=O)OC)=C1C (stereo not drawn),inactive,inactive,inactive,inactive,inactive,inactive
COC(=O)[C@H]1O[C@@H](c2cc(OC)c(C)c(OC)c2OCc2ccccc2)[C@H](C)[C@H]2O[C@@]12C,inactive,inactive,inactive,inactive,inactive,inactive
COC(=O)c1nnc(N[C@@H](Cc2c[nH]c3ccccc23)C(=O)OC)nc1C(=O)OC,inactive,inactive,inactive,inactive,inactive,inactive
C=C(CO[C@@H]1C=C[C@@H](c2ccccc2)O[C@@H]1CO)c1ccccc1,inactive,inactive,inactive,inactive,inactive,inactive
COc1cccc2c1C1(CCCCC1)CC2NC(=O)C(F)(F)F (stereo not drawn),inactive,inactive,inactive,inactive,inactive,inactive
COc1cccc(CC(=O)N2CCc3nc(COc4ccccc4)c4c(c3C2)CO[C@@H](C)C4)c1,inactive,inactive,inactive,inactive,inactive,inactive
CSc1nnc2c(n1)C[C@H](c1ccccc1)[C@@H](C)[C@@H](C(=O)N1CCCC1)C2,inactive,inactive,inactive,inactive,inactive,inactive
